Measurements published in PubChem BioAssay AID2314 (National Center for Advancing Translational Sciences (NCATS), 2010).
Among all 300,000 compounds or so, about 37,000 (12%) were called active. For the sample, actives were picked, then their nearest neighbours and some compounds at random. A number with no mark means an inactive call. Cut-off read from the data, not from the text of the source: active = max response mostly above about 13% (no sharp cut-off); inactive = mostly below about 14%.

Experiment: Cycloheximide Counterscreen for Small Molecule Inhibitors of Shiga Toxin; note: read at 38.3 µM for the half of the compounds with a filed dose; 0% is about no effect
Details: cell reporter, cycloheximide protein synthesis inhibition counterscreen; hits give high values

Q: With `O=C(Nc1ccc2ccccc2c1)Nc1ccc2snnc2c1` as the compound, how does the max response read?
A: Its max response is 14.6%.

Q: With `COc1ccc(CC(=O)Nc2ccc(-c3nnc(-c4ccccc4)o3)cc2)cc1` as the compound, how does the max response read?
A: The max response was 10.6% (active).

Q: For `Cc1[nH]nc(-c2ccc(OCc3cnn(-c4ccccc4)c3)cc2O)c1Oc1ccc(Cl)cc1`, which max response is on record?
A: Its max response is 0.856%.

Q: With `CCc1ccc(Oc2coc3cc(O)ccc3c2=O)cc1` as the compound, how does the max response read?
A: Its max response is 31.5% (active).

Q: With `COc1cccc(-n2cc3c(c2-c2ccccc2)c(=O)n(C)c(=O)n3C)c1` as the compound, how does the max response read?
A: Its max response is 57.2% (active).

Q: Which max response does the source give for `COc1cccc(CN2CCN(Cc3ccc4cccc(F)c4n3)CC2CCO)c1` (configuration not stated) here?
A: The max response was -3.47%.

Q: With `O=C(COC(=O)c1ccccn1)Nc1cccc2ccccc12` as the compound, how does the max response read?
A: The max response was -1.89%.

Q: For `Cn1c(SCC(=O)NC2CCCCC2)nnc1-c1cc2ccccc2o1`, which max response is on record?
A: The max response was 10.2%.

Q: With `Cc1cccc(C)c1NC(=O)CN1C(=O)C(C)Oc2ccccc21` (configuration not stated) as the compound, how does the max response read?
A: The max response was 1.84%.

Q: Which max response does the source give for `CCc1ccc(N(CC(=O)NCc2cccnc2)S(=O)(=O)c2ccccc2)cc1` here?
A: Its max response is 9.39%.

Q: Which max response does the source give for `COc1ccc(C)cc1Nc1nc(C)nc2c1oc1ccccc12` here?
A: Its max response is -2.13%.

Q: Which max response does the source give for `Nc1ccccc1SC(C[N+](=O)[O-])c1ccccc1` (configuration not stated) here?
A: The max response was 58.7% (active).

Q: For `CCOc1ccc(NC(=O)C(C)N2C(=O)c3ccccc3C2=O)cc1` (configuration not stated), which max response is on record?
A: The max response was -2.64%.

Q: With `C=CCNC(=S)N/N=C/c1ccc(C)s1` as the compound, how does the max response read?
A: Its max response is 31.5% (active).

Q: With `COc1ccc(-n2nc(C(=O)NCC(=O)N3CCN(c4ccccc4OC)CC3)c3ccccc3c2=O)c(OC)c1` as the compound, how does the max response read?
A: Its max response is 24.9% (active).

Q: With `O=C(COc1ccccc1[N+](=O)[O-])NC1CC1` as the compound, how does the max response read?
A: Its max response is 1.49%.

Q: Which max response does the source give for `COc1cccc(C(O)Cc2nc3ccccc3n2C)c1OC` (configuration not stated) here?
A: Its max response is 20.6% (active).

Q: With `Cc1nn(-c2ccccc2)c(C)c1NC(=O)CCl` as the compound, how does the max response read?
A: The max response was 17.3%.

Q: Which max response does the source give for `COc1cccc2cc(-c3cc(=O)oc4cc(C)c(O)cc34)oc12` here?
A: The max response was 8.46%.

Q: With `CC(=O)c1ccc2c(c1)c1ccccc1n2CC(C)C` as the compound, how does the max response read?
A: The max response was 3.09%.

Q: With `CCOC(=O)C1C(c2ccc(Cl)cc2)NC(=S)NC1(O)C(F)(F)F` (configuration not stated) as the compound, how does the max response read?
A: The max response was -4.55%.

Q: With `O=C(NNC(=O)c1csc(-c2cccnc2)n1)Nc1ccc(Cl)cc1` as the compound, how does the max response read?
A: Its max response is 1.7%.

Q: With `O=c1c(-c2cccc(Cl)c2)c[nH]n1-c1ccccc1` as the compound, how does the max response read?
A: The max response was 69.9% (active).

Q: With `Cn1nnc(NC(=O)CSc2ncn[nH]2)n1` as the compound, how does the max response read?
A: The max response was -1.09%.

Q: With `COc1ccc(C)cc1NC(=O)C(Sc1ccccc1)c1ccccc1` (configuration not stated) as the compound, how does the max response read?
A: The max response was -3.77%.

Q: For `CN1CCN(Cc2c(C(=O)N3CCc4ccccc4C3)nc3ccc(Cl)cn23)CC1`, which max response is on record?
A: Its max response is -1.69%.

Q: With `Cc1ccccc1N1CCN(S(=O)(=O)c2ccc3ccccc3c2)CC1` as the compound, how does the max response read?
A: Its max response is -1.83%.

Q: Which max response does the source give for `Cc1cccnc1NC(=O)c1cccc(S(=O)(=O)N2CCN(c3ccc(F)cc3)CC2)c1` here?
A: Its max response is -1.47%.

Q: For `COC(=O)c1ccccc1NC(=O)Cc1ccccc1OC`, which max response is on record?
A: The max response was -2.67%.

Q: With `CN(C(=O)c1ccno1)c1nnc(-c2cccnc2)s1` as the compound, how does the max response read?
A: The max response was 7.05%.

Q: For `Cc1ccccc1NC(=O)C1CCN(C(=O)NC2CCCCC2)CC1`, which max response is on record?
A: Its max response is -2.51%.

Q: With `CCc1c(O)nc(SCC(=O)N2CCCCC2)n(-c2ccccc2C)c1=O` as the compound, how does the max response read?
A: Its max response is -1.43%.

Q: Which max response does the source give for `CC(OC(=O)c1ccccc1OCc1ccc(Cl)cc1)C(N)=O` (configuration not stated) here?
A: The max response was 2.27%.

Q: For `O=C(Nc1cccc(-c2nc3ncccc3o2)c1)c1ccco1`, which max response is on record?
A: The max response was 29.9% (active).

Q: With `CN1CCN(C(=O)c2ccccc2NC(=O)COc2ccccc2Cl)CC1` as the compound, how does the max response read?
A: The max response was 16.7%.

Q: With `COc1ccccc1N1CCN(S(=O)(=O)CCNC(=O)c2ccc(OC(C)C)cc2)CC1` as the compound, how does the max response read?
A: The max response was -4.03%.

Q: For `COc1ccc2c(c1)CCC/C2=N\OC(=O)c1ccccc1F`, which max response is on record?
A: The max response was 33%.

Q: For `Cc1cc(=O)[nH]c(N/N=C/c2ccc3c(c2)OCCO3)n1`, which max response is on record?
A: Its max response is 38.7%.

Q: For `O=C(c1noc2c1CCCC2)N1CCc2ccccc2C1`, which max response is on record?
A: The max response was 40.9% (active).

Q: Which max response does the source give for `Cc1cc(Nc2ccccc2)n(CCC#N)n1` here?
A: Its max response is -3.59%.

Q: With `Cc1ccccc1C1=NC(C(F)(F)F)(C(F)(F)F)c2c(n(-c3ccc(F)cc3)c(=O)[nH]c2=O)N1` as the compound, how does the max response read?
A: The max response was -1.61%.

Q: For `O=C(/C=C/c1ccc(Cl)cc1)NCCCn1ccnc1`, which max response is on record?
A: Its max response is 13.1% (active).

Q: With `COc1cc(Cl)c(C)cc1NC(=O)COC(=O)c1cc(SC)ccc1Cl` as the compound, how does the max response read?
A: Its max response is -1.86%.

Q: Which max response does the source give for `CCC(C)N1CC(=O)N2Cc3[nH]c4ccccc4c3C[C@H]2C1=O` (some centres not stated) here?
A: The max response was -5.44%.

Q: With `CCCCNC(=O)CCNC(=O)c1ccc(C(C)(C)C)cc1` as the compound, how does the max response read?
A: The max response was 5.17%.

Q: With `CC(=O)c1ccc(OCC(O)CN2CCN(S(=O)(=O)c3cccc(Br)c3)CC2)cc1` (configuration not stated) as the compound, how does the max response read?
A: The max response was -0.615%.

Q: With `COc1cccc(C(=O)CC(=O)C(=O)Nc2ccc([N+](=O)[O-])cc2C)c1` as the compound, how does the max response read?
A: Its max response is -0.608%.

Q: For `COCCNC(=O)C1CCN(C(=O)C2CC(=O)N(c3ccc(C)cc3)C2)CC1` (configuration not stated), which max response is on record?
A: Its max response is 1.44%.

Q: With `CCC1CCc2c(sc(NC(C)=O)c2C#N)C1` (configuration not stated) as the compound, how does the max response read?
A: The max response was 14.2% (active).

Q: Which max response does the source give for `C/C(CC1CC(C)(C)OC1=O)=N/Nc1nc(-c2ccccc2)cs1` (configuration not stated) here?
A: The max response was 24.7% (active).

Q: For `CCOc1ccc2nc(N(CCCN(C)C)C(=O)c3ccc(C(=O)c4ccccc4)cc3)sc2c1`, which max response is on record?
A: The max response was -2.35%.

Q: Which max response does the source give for `COc1cccc(CNCc2ccc3c(c2)OCO3)c1` here?
A: Its max response is 7.15%.

Q: For `COc1ccc(N(C(=O)c2cccnc2)S(=O)(=O)c2ccc(OC)c(OC)c2)cc1`, which max response is on record?
A: The max response was 1.15%.

Q: For `Cc1ccsc1/C=N/NC(=O)Cc1cc(=O)[nH][nH]1`, which max response is on record?
A: The max response was 4.08%.

Q: With `Cc1cccc(OCC(=O)Nc2ccc(C(=O)O)cc2NC(=O)COc2cccc(C)c2)c1` as the compound, how does the max response read?
A: Its max response is 2.91%.

Q: With `CN(C)c1ccnc(Nc2ccc(F)cc2)c1C#N` as the compound, how does the max response read?
A: Its max response is -1.37%.

Q: With `COc1ccc(C2NC(=O)N(C)C(C)=C2[N+](=O)[O-])cc1` (configuration not stated) as the compound, how does the max response read?
A: The max response was -2.28%.

Q: With `CCn1c2ccc(F)cc2c2nnc(SCCN3CCOCC3)nc21` as the compound, how does the max response read?
A: The max response was 8.52%.

Q: Which max response does the source give for `O=C(NC1CCCCC1)C1c2ccccc2C(=O)N1Cc1ccco1` (configuration not stated) here?
A: Its max response is 0.684%.

Q: For `NS(=O)(=O)c1ccc(CNC(=O)c2ccc(Cl)cc2[N+](=O)[O-])cc1`, which max response is on record?
A: The max response was -0.486%.

Q: For `O=C(CN(c1ccccc1)S(=O)(=O)c1ccc(Cl)cc1)Nc1ccccc1C(=O)N1CCCC1`, which max response is on record?
A: The max response was -1.5%.

Q: With `CN(Cc1nc2ccc(F)cc2[nH]1)Cc1nc(CC2CC2)no1` as the compound, how does the max response read?
A: Its max response is -0.7%.
